Screens as filed in PubChem.
Shown are actives, neighbours in structure and some others; about 2.1% of the full set was active somewhere.
BaF3 parental = counter-screen for JAK2V617F inhibitors: parental Ba/F3 viability inhibitors; CellTiter-Glo ATP luminescence; actives 1.1% (n = 220,000); inhibition, % at 5.6 µM; AID 1486;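 active means inhibition above a per-campaign cutoff, the mean inhibition of all tested compounds plus 3 SD, cut at about 27% in these data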;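 further: 0% = DMSO wells and 100% = JAK Inhibitor I control wells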
KLF5 inh = inhibitors of KLF5 expression. DLD-1 KLF5 promoter-luciferase reporter, luminescence. inhibition, % at 5 µM. actives 0.23% (n = 290,000). AID 1700;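 active means inhibition above a per-plate limit of that plate's mean compound inhibition plus 3 SD, cut at about 60% in these data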;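 further: 0% = DMSO wells and 100% = LY294002 at 200 µM; higher means less KLF5 promoter-driven luciferase light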
APP 5UTR inh = APP translation inhibition; AID 1285; SH-SY5Y APP 5'UTR-luciferase reporter, luminescence; inhibition, % at 2 µM; actives 0.82% (n = 190,000);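 active means inhibition above a set limit, derived from the sample mean plus 3 SD, cut at about 45% in these data; inconclusive means one replicate passes the limit while the other fails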
Ba/F3 V617F tox = loss of viability in JAK2V617F-driven Ba/F3 cells | Ba/F3 EpoR-JAK2V617F viability, ATP luminescence | inhibition, % at 5.6 µM | actives 1.1% (n = 220,000);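 active means inhibition above the campaign mean plus 3 SD over all tested compounds, cut at about 24% in these data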;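 further: cytokine-independent growth of Ba/F3 cells driven by EpoR plus mutant JAK2; 0% = DMSO-treated cells and 100% = JAK inhibitor I control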
aSyn UTR inh = 5' untranslated region of α-synuclein, MLPCN primary screen. alpha-synuclein 5'UTR reporter, inhibitor activity. AID 1813. inhibition, % (tested at 7.5 µM). actives 0.82% (n = 300,000); in the data active means inhibition above about 60%; inconclusive means no clear call, values can overlap the other calls;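 further: H4 neuroglioblastoma cells stably carrying SNCA 5'UTR luciferase fusion; 0% = DMSO wells and 100% = positive control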
IEC-6 cytotox = IEC-6 cytotoxicity, counter-screen for KLF5 inhibitors | actives 0.78% (n = 290,000) | luminescence viability | inhibition, % at 5 µM | AID 1825; in the data active means inhibition above about 22%;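 further: 0% = plate median of test compound wells and 100% = cytotoxic reference compound wells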
BaF3 tox 2 = parental Ba/F3 viability inhibition for JAK2V617F counter-screen; shares compounds with Ba/F3 V617F tox; CellTiter-Glo luminescence; cells kept alive by added IL-3; inhibition, % at 5.6 µM; actives 31% (n = 580);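 active means cell growth inhibition above the hit limit set in the earlier mutant JAK2 cell screen, cut at about 27% in these data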;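 further: plate controls were DMSO-treated cells for no effect and JAK Inhibitor I control wells for full effect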
JAK2V617F conf = confirmation: loss of viability in JAK2V617F-dependent Ba/F3 cells; shares compounds with Ba/F3 V617F tox; inhibition, % at 5.6 µM; actives 66% (n = 580); Ba/F3 EpoR-JAK2V617F viability, CellTiter-Glo luminescence;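 active means mean inhibition above the hit cutoff derived in the earlier primary screen, cut at about 25% in these data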;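 further: 0% = DMSO-treated cells and 100% = JAK inhibitor I control wells; higher means lower luminescence from reduced cell ATP and viability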
An asterisk follows results filed as active; u = inconclusive; x = no result given.

SMILES	BaF3 parental	KLF5 inh	APP 5UTR inh	Ba/F3 V617F tox	aSyn UTR inh	IEC-6 cytotox	BaF3 tox 2	JAK2V617F conf
Cc1cc(C)c2nc(SCC(=O)N3CC(=O)Nc4ccccc43)c(C#N)cc2c1	4	-2	96*	67*	67*	0	97*	99*
O=C(Nc1ccc(F)c(Cl)c1)c1cncs1	x	9	x	x	-12	9	x	x
CCOc1ccc(NCCC#N)cc1	4	-18	-17	44*	-22	-4	-4	-9
Cc1[nH]c(=O)c(C(=O)/C=C/c2ccccc2F)c2c1CCCC2	17	-16	7	50*	-364	4	18	96*
Oc1ccc(Cl)cc1N=Cc1sc2ccccc2c1Cl	16	18	-22	40*	-44	0	21	86*
CN(CC(=O)Nc1ccc(Cl)c(C(F)(F)F)c1)C(=O)C1CSC2(C)CCC(=O)N12 (centres undefined)	x	x	x	x	-5	x	x	x
Cc1cc(OC(C)C(=O)NCc2ccccn2)c2c(C)c(C)c(=O)oc2c1 (centres undefined)	x	-25	x	x	-6	2	x	x
O=C(CCl)N=c1sccn1Cc1ccc(Cl)cc1Cl	-10	-23	8	101*	-6	99*	21	99*
CC(C)(C)SCCNS(=O)(=O)c1ccccc1	-2	-2	21	99*	11	0	-5	-12
COc1cccc(C(=O)COc2cccc(NC(=O)c3cccc([N+](=O)[O-])c3)c2)c1	10	1	-4	42*	x	3	-3	-10
Brc1ccccc1C1=Nn2c(nnc2-c2ccco2)SC1	3	-8	x	-4	14	2	x	x
Cc1ccc(C)c(Cn2c(=O)n(C)c(=O)c3sccc32)c1	x	-11	x	x	20	4	x	x
CCCCN1CN(Cc2ccccc2)CNC1=S	5	3	2	41*	11	-3	1	10
O=C(Cn1cnc(S(=O)(=O)N2CCCC2)c1)Nc1ccc(OC(F)(F)F)cc1	x	-17	x	x	-9	-4	x	x
COc1cc(/C=C2\COC/C(=C\c3ccc(O)c(OC)c3)C2=O)ccc1O	-8	-23	x	25*	103*	3	14	91*
NC(=S)Nc1cccc(O)c1	-6	-46	x	-1	12	1	x	x
CN(C)c1nc(N2CCN(c3ccc(F)cc3)CC2)c(C#N)c(=O)o1	13	-2	4	28*	34	0	-3	-8
CCCn1cc(CN2CCc3ccc(NC(=O)C4CCCO4)cc3C2)c(C)n1 (centres undefined)	x	-44	x	x	-9	-3	x	x
CC(C)CNS(=O)(=O)c1ccc(S(=O)(=O)N2CCN(C3CCCC3)CC2)cc1	x	0	x	x	12	-1	x	x
COc1ccc2cc(C(=O)N3CCc4ccccc43)[nH]c2c1	x	-127	x	x	-122	8	x	x
COc1ccc(N2CCc3c(C)nc4c(OC)cc(OC)cc4c32)cc1	6	-43	-9	5	7	8	x	x
CCCCCCCCCCCC(=O)NC1CCS(=O)(=O)C1 (centres undefined)	0	-24	11	70*	13	1	-4	0
COCc1cc(C)nc(OCC(=O)N/N=C/c2ccc(-c3cc([N+](=O)[O-])ccc3Cl)o2)c1C#N	4	-9	-11	-1	10	7	x	x
Cc1cc(NC(=O)CSc2nc(-c3ccco3)cc(C(F)(F)F)n2)no1	5	39	18	61*	69*	46*	48*	90*
Cc1nc([N+](=O)[O-])c(Br)n1CC(=O)c1ccc2ccccc2c1	6	-3	-2	44*	-24	3	-3	77*
SMILES	BaF3 parental	KLF5 inh	APP 5UTR inh	Ba/F3 V617F tox	aSyn UTR inh	IEC-6 cytotox	BaF3 tox 2	JAK2V617F conf
O=[N+]([O-])/C(C=Nc1ccccc1O)=C\Nc1ccccc1O	17	-29	x	39*	-45	8	13	68*
CCN(c1ccccc1)S(=O)(=O)c1ccc(C(=O)Nc2ccncc2)cc1	x	x	x	x	-29	x	x	x
O=C(NCCc1ccc(Cl)cc1)C1CCCO1 (centres undefined)	x	-28	x	x	-14	0	x	x
COc1cccc(-c2cc(C(=O)N3CCOCC3)no2)c1	x	-112	x	x	-41	-2	x	x
COCCNC(=O)C(c1ccc(F)cc1)N(Cc1cccs1)C(=O)CCC(=O)Nc1ccccn1 (centres undefined)	x	9	x	x	-10	-9	x	x
COc1ccc(/C=N/NC(=O)CCn2cnc(-c3ccccc3)c2-c2ccccc2)cc1	11	9	89*	47*	u	40*	62*	94*
COc1ccc(Nc2nc(N)nc(CCl)n2)cc1	-1	-24	x	45*	-38	6	-1	65*
CCOC(=O)c1sc2nc(Cc3ccc(Cl)cc3)[nH]c(=S)c2c1C	0	1	-23	-5	2	5	x	x
Cc1cccc(OCC(=O)Nc2cc(C)ccc2O)c1	6	-40	1	37*	-37	8	5	67*
Cc1cc2ccccn2c1C(=O)c1ccc([N+](=O)[O-])o1	0	-10	54*	27*	-147	2	-7	42*
O=C(O)c1cccc(S(=O)(=O)N2CCN(C(c3ccccc3)c3ccccc3)CC2)c1	5	-18	-4	1	7	-7	x	x
CCCCn1c(SCC(=O)c2ccc(O)c(O)c2)nc2ccsc2c1=O	12	-22	-14	40*	30	-3	32*	88*
Cc1ccc(O)c(NC(=O)CSc2ccc(Cl)cc2)c1	23	-34	-17	43*	-177	1	21	71*
Cc1cc(NC(=O)c2cccc(S(=O)(=O)N3c4ccccc4CC3C)c2)no1 (centres undefined)	1	-40	x	1	33	1	x	x
COc1ccc(CCN(C)C(=O)C2CCN(Cc3cccc(OC)c3OC)CC2)cc1OC	-1	-23	-22	31*	26	2	-1	-2
O=C(Nc1ccc(F)cc1)c1nc2c(nnn2Cc2cccc3ccccc23)c(=O)[nH]1	-2	-13	x	-3	0	-5	x	x
COc1cccc(C2C3=C(Nc4[nH]n(-c5ccccc5)c(=O)c42)c2ccccc2C3=O)c1 (centres undefined)	5	-16	12	-1	x	2	x	x
CC(=O)c1ccc(N2CCN(C(=O)c3ccc4ccccc4n3)CC2)cc1	11	0	5	76*	33	-3	-2	-5
CCOC(=O)c1ccc(NC(=O)NCCc2ccccc2OC)cc1	0	-1	-27	64*	8	-2	-6	-10
Oc1c(C(Nc2nc3ccccc3s2)c2ccco2)ccc2cccnc12 (centres undefined)	7	-7	68*	26*	66*	1	35*	89*
O=C(Nc1nc(-c2ccc(Cl)cc2Cl)cs1)C1CCCO1 (centres undefined)	0	-26	1	28*	-27	-1	-1	2
